Measured values reported in PubChem BioAssay (NCI).
This is part of a sample that, as a whole, favours compounds with a hit. Of some 79,000 tested, about 15% had one in any assay. No stated cut-off is given here; in the data, active means growth inhibition above about 70%; inactive means the rest.

Columns and labels:
[1] = NCI Yeast Anticancer Drug Screen. Data for the rad50 strain (AID 155);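 further: 0% = growth of vehicle-only cultures of the same strain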; details: S. cerevisiae rad50 strain growth inhibition; at 50.0 µM; hits give high values
In short: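 A DNA repair-deficient yeast mutant serves as the test organism; compound-induced growth inhibition is calculated against vehicle-treated cells.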

[2] = NCI Yeast Anticancer Drug Screen. Data for the mec2-1 strain (AID 157); details: S. cerevisiae mec2-1 strain, at 50.0 µM, hits give high values
In short: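 Mutant yeast (mec2-1) grown with compound; growth inhibition relative to vehicle control reported.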

[3] = NCI Yeast Anticancer Drug Screen. Data for the sgs1 mgt1 strain (AID 161);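 further: 0% = growth of cultures given vehicle only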; details: S. cerevisiae sgs1 mgt1 strain, at 50.0 µM, hits give high values
In short: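 Growth of a repair-deficient yeast mutant was monitored after compound treatment and expressed as inhibition relative to vehicle-treated cultures.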

[4] = NCI Yeast Anticancer Drug Screen. Data for the cln2 rad14 strain (AID 165);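 further: 0% = growth equal to vehicle treated cultures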; details: S. cerevisiae cln2 rad14 strain, at 50.0 µM, hits give high values
In short: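 Readout is yeast growth inhibition versus vehicle-treated controls, using a strain with cln2 and rad14 alterations exposed to compound.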

[5] = NCI Yeast Anticancer Drug Screen. Data for the bub3 strain (AID 167); details: S. cerevisiae bub3 mutant strain, at 50.0 µM, hits give high values
In short: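 Inhibition values come from growth of compound-treated mutant yeast normalised to vehicle-treated controls.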

[6] = NCI Yeast Anticancer Drug Screen. Data for the mlh1 rad18 strain (AID 175); details: S. cerevisiae mlh1 rad18 strain growth inhibition; at 50.0 µM; hits give high values
In short: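 Genetically defined yeast (DNA repair-deficient) exposed to compounds; growth inhibition determined relative to vehicle.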

Measured: growth inhibition

CSC(=S)/C(=C/Nc1ccccn1)c1ccccc1
inactive: [1] 39.5% | [2] 14.5% | [3] -8.6% | [4] 15.2% | [5] 37.8% | [6] 14.9%

CC1(C)N=C(C(N)=O)c2ncn(CCCO)c2N1
inactive: [1] -13.5% | [2] -12.6% | [3] -48.4% | [4] 23.2% | [5] -0.35% | [6] -6.8%

Cc1nc2ccccc2nc1CCO
inactive: [1] -12.7% | [2] -0.15% | [3] -3.85% | [4] -24.2% | [5] -24.8% | [6] -8.8%

Cc1ccc2c(=O)cc(-c3cccc(F)c3)[nH]c2n1
inactive: [1] -4.9% | [2] -0.9% | [3] -11% | [4] 23.9% | [5] -6.25% | [6] -16.4%

Cn1c(=O)c2c(nc(CCNC(=O)c3ccccc3)n2C)n(C)c1=O
inactive: [1] -1.15% | [2] -7.75% | [3] 11.1% | [4] -27.4% | [5] 5.6% | [6] -17.1%

CCOC(=O)C[C@](C)(O)C1CCCN1 (some centres not stated)
inactive: [1] 26.5% | [2] 11.8% | [3] 5.95% | [4] 5.3% | [5] -3% | [6] 8.75%

CCOc1c(/C=C\c2cc(/C=C/c3cccc(OC)c3OCC)c([N+](=O)[O-])cc2[N+](=O)[O-])cccc1OC
inactive: [1] 16.4% | [2] -13.7% | [3] 1.75% | [4] -36.6% | [5] -4.45% | [6] 9.55%

CCN(CC)CC(O)Cn1cnc2c(SC)ncnc21 (configuration not stated)
inactive: [1] -0.75% | [2] 0.6% | [3] -2.95% | [4] 5.5% | [5] 4.5% | [6] -1.9%

Cc1ccc(NC(=O)C(=O)Cc2cccc[n+]2[O-])cc1C
inactive: [1] 25.4% | [2] 13.1% | [3] -4.1% | [4] 12.2% | [5] 9.05% | [6] -6.1%

O=C1CCCC(=O)N1CCCO
inactive: [1] 10.1% | [2] -6.4% | [3] -24.2% | [4] -91% | [5] -6.4% | [6] 6.5%

O=C(O)c1ccc(OC2CCCCC2)cc1
inactive: [1] 6.85% | [2] 12.1% | [3] 42.1% | [4] 18.6% | [5] 11.4% | [6] 30.9%

CCOC(=O)C(C(=O)OCC)(C(=O)C(F)(F)C(F)(F)C(F)(F)C(F)(F)C(=O)C(C(=O)OCC)(C(=O)OCC)c1ccccc1)c1ccccc1
inactive: [1] 3.75% | [2] 0% | [3] -3.7% | [4] -10.6% | [5] 7.75% | [6] 11.1%

CN1c2ccccc2Nc2cc(C#N)ccc21
inactive: [1] -0.7% | [2] -8.3% | [3] 14.8% | [4] -30.4% | [5] 19.2% | [6] 5.7%

CCCCCc1cc(C(=O)NN)c2ccccc2n1
inactive: [1] -29.7% | [2] -25% | [3] -12.6% | [4] -15.8% | [5] 33.1% | [6] -12.8%

O=c1cccc2c3ccccc3ccn12
inactive: [1] 22.9% | [2] 7% | [3] 15.3% | [4] 12.3% | [5] 15.3% | [6] 13.5%

Nc1cccc([N+](=O)[O-])c1O
inactive: [1] 4.75% | [2] 2.45% | [3] 12.7% | [4] 9.75% | [5] 5.4% | [6] 12.4%

O=[N+]([O-])c1ccc(P(=O)(O)c2ccc([N+](=O)[O-])cc2)cc1
inactive: [1] 15% | [2] 17.6% | [3] 23.6% | [4] -25.9% | [5] -11% | [6] 34.7%

O=C(O)CC(c1ccccc1)C(CC(=O)O)c1ccccc1.[NH-]C1CCCCC1[NH-].[Pt+2] (configuration not stated)
inactive: [1] 37.2% | [2] 7.8% | [3] -49.9% | [4] -5.55% | [5] -36.9% | [6] -5.6%

Cc1ccc(NC(=O)CC/C(CC(=O)C(C)(C)C)=N\Nc2ccc([N+](=O)[O-])cc2[N+](=O)[O-])cc1C
inactive: [1] 18.6% | [2] -3.55% | [3] -11.7% | [4] 4% | [5] 7.8% | [6] -18.3%

CCOC(=O)C(CCCBr)(C(=O)OCC)N1C(=O)c2ccccc2C1=O
inactive: [1] 20.8% | [2] -13.3% | [3] 10.9% | [4] 18.2% | [5] 31.8% | [6] 12.6%

CC(=O)O[C@H]1CC[C@@]2(C)[C@@H](CC[C@@H]3[C@@H]2CC(=O)[C@]2(C)[C@@H]4[C@H](C[C@@H]32)O[C@]2(CC[C@@H](C)CO2)[C@H]4C)C1
inactive: [1] -11.7% | [2] -12.2% | [3] -11.8% | [4] -13.2% | [5] -34.6% | [6] 2.3%

Nc1cc2c(cc1/C=C1\CCNC1=O)OCO2
inactive: [1] -5.65% | [2] -12.1% | [3] -22.2% | [4] -6.6% | [5] -11.8% | [6] -4.85%

CN1C/C(=C\c2ccccc2)C2=NN(C(N)=S)[C@H](c3ccccc3)[C@@H]2C1
inactive: [1] 3.5% | [2] -18.1% | [3] -5.85% | [4] 10.9% | [5] -19.8% | [6] -16.9%

CCOC(=O)CCC(NC(=O)c1ccc(Nc2nc3cc(C(F)(F)F)ccc3nc2-c2ccccc2)cc1)C(=O)OCC (configuration not stated)
inactive: [1] 12.9% | [2] 2.7% | [3] 12.1% | [4] 3.9% | [5] -5.35% | [6] -37.1%

CC(N)C(C)Cc1ccccc1 (configuration not stated)
inactive: [1] -20.2% | [2] -21.4% | [3] -19.7% | [4] 65.7% | [5] -31.9% | [6] -14.6%

O=c1[nH]c2ccccc2nc1/C=C/NC(=S)Nc1ccccc1
inactive: [1] -11.4% | [2] -18.1% | [3] -20% | [4] 6% | [5] -0.95% | [6] -2.2%

O=S(Cc1ccccc1)c1ccccc1Cn1cccc1 (configuration not stated)
inactive: [1] -32.8% | [2] -39.6% | [3] -19.6% | [4] -18.6% | [5] 14.2% | [6] -9.5%

Cc1ccc(/C=C/C(=N/Nc2ccccc2)C(C)CN(C)C)cc1 (configuration not stated)
inactive: [1] -3.2% | [2] -10.1% | [3] -3.25% | [4] -15.3% | [5] -1.35% | [6] -5%

COC(=O)c1cc(C(=O)OC)c(CC(=O)C(=O)Nc2ccc(Cl)c(C(F)(F)F)c2)nc1CC(=O)C(=O)Nc1ccc(Cl)c(C(F)(F)F)c1
inactive: [1] -25.2% | [2] -30.2% | [3] -30.9% | [4] 10.5% | [5] 12.2% | [6] -17.9%

CCCCN(c1ccccn1)S(=O)(=O)c1ccccc1
inactive: [1] -2.3% | [2] 19.8% | [3] 19.3% | [4] 7.6% | [5] -3.55% | [6] 5.75%

CCC(S)(C(N)=O)c1ccccc1 (configuration not stated)
inactive: [1] 3% | [2] -10.4% | [3] -7.55% | [4] -26.8% | [5] -4.8% | [6] -18.2%

CCCNC(=O)Nc1ccccc1OCC
inactive: [1] -3.6% | [2] -5.55% | [3] -8.6% | [4] -68% | [5] 13.2% | [6] -5.25%

COc1ccc(NC(N)=O)cc1
inactive: [1] 12.2% | [2] -16.4% | [3] 0.05% | [4] -1.25% | [5] -6.35% | [6] 10.4%

CC(C)=C1CCC(CN2CCCC2)C1=O (configuration not stated)
inactive: [1] 20.1% | [2] 13.4% | [3] 17.4% | [4] 19.2% | [5] 6.2% | [6] 23.6%

O=C1OCCc2c1[nH]c1ccccc21
inactive: [1] 12.9% | [2] 10.7% | [3] 5.65% | [4] 22.9% | [5] 13.5% | [6] 17.6%

COc1ccc(Cc2cc(N=NC(N)=O)c(C)cc2O)cc1
inactive: [1] -7.35% | [2] -5.65% | [3] -2.55% | [4] 1.75% | [5] 3.5% | [6] 4.55%

Cn1cnc2cc(N3CCOCC3)c([N+](=O)[O-])cc2c1=O
inactive: [1] 17.4% | [2] 12% | [3] -0.7% | [4] 12.8% | [5] -1.9% | [6] 17.8%
